About 8,800 targets were measured; listed, in parts, are those with a hit and a random draw of the rest. About 0.5% of all pairs of compound and target were hits.
Tests used:
Test in all cases: log2 fold change, soluble protein after heating vs DMSO (PISA); higher = thermal stabilisation; K562 lysate, 10 uM; active = over 0.2 and 3.5 SD of the protein, either way, in both replicates (recomputed)
lapatinib = compound: CS(=O)(=O)CCNCc1ccc(-c2ccc3ncnc(Nc4ccc(OCc5cccc(F)c5)c(Cl)c4)c3c2)o1 [lapatinib]
Method in brief: (§1)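 Values give the log-two fold change in thermal stability against solvent controls, from duplicates. Crude K562 extract at 1 mg/mL protein, made by dounce homogenisation in PBS pH 7.4 with 1 mM MgCl2, was treated with 10 μM compound for 30 min. After 3 min heating across 48°C-58°C, aliquots were pooled, adjusted to 0.5% NP-40 at 4°C and centrifuged at 21,000xg for 90 min. The supernatant was measured by TMTpro 16plex LC-MS/MS with channel sums equalised.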

pictilisib = compound: CS(=O)(=O)N1CCN(Cc2cc3nc(-c4cccc5[nH]ncc45)nc(N4CCOCC4)c3s2)CC1 [pictilisib]
Method in brief: as §1

crizotinib = compound: C[C@@H](Oc1cc(-c2cnn(C3CCNCC3)c2)cnc1N)c1c(Cl)ccc(F)c1Cl [crizotinib]
Method in brief: as §1

[1] = compound: C[C@H](C1=CC=C(C=C1)C(=O)NC2=C3C=CNC3=NC=C2)N
Method in brief: as §1

duvelisib = compound: C[C@H](Nc1ncnc2nc[nH]c12)c1cc2cccc(Cl)c2c(=O)n1-c1ccccc1 [duvelisib]
Method in brief: as §1

gandotinib = compound: Cc1cc(Nc2cc(CN3CCOCC3)c3nc(C)c(Cc4ccc(Cl)cc4F)n3n2)n[nH]1 [gandotinib]
Method in brief: as §1

tozasertib = compound: Cc1cc(Nc2cc(N3CCN(C)CC3)nc(Sc3ccc(NC(=O)C4CC4)cc3)n2)n[nH]1 [tozasertib]
Method in brief: as §1

doramapimod = compound: Cc1ccc(-n2nc(C(C)(C)C)cc2NC(=O)Nc2ccc(OCCN3CCOCC3)c3ccccc23)cc1 [doramapimod]
Method in brief: as §1

bafetinib = compound: Cc1ccc(NC(=O)c2ccc(CN3CC[C@H](N(C)C)C3)c(C(F)(F)F)c2)cc1Nc1nccc(-c2cncnc2)n1 [bafetinib]
Method in brief: as §1

[2] = compound: Cc1cccc(CC(=O)N2CCc3c2ccc(-c2cn(C)c4ncnc(N)c24)c3F)n1
Method in brief: as §1

nilotinib = compound: Cc1cn(-c2cc(NC(=O)c3ccc(C)c(Nc4nccc(-c5cccnc5)n4)c3)cc(C(F)(F)F)c2)cn1 [nilotinib]
Method in brief: as §1

[3] = compound: Cc1nc(Nc2n[nH]c3c2CN(C(=O)N[C@H](CN(C)C)c2ccccc2)C3(C)C)c2sccc2n1
Method in brief: as §1

dasatinib = compound: Cc1nc(Nc2ncc(C(=O)Nc3c(C)cccc3Cl)s2)cc(N2CCN(CCO)CC2)n1 [dasatinib]
Method in brief: as §1

[4] = compound: Cc1ncc(-c2ccnc(Nc3ccc(S(C)(=O)=O)cc3)n2)n1C(C)C
Method in brief: as §1

[5] = compound: Cn1cc(-c2ccc3c(c2)CCN3C(=O)Cc2cccc(C(F)(F)F)c2)c2c(N)ncnc21
Method in brief: as §1

quisinostat = compound: Cn1cc(CNCC2CCN(c3ncc(C(=O)NO)cn3)CC2)c2ccccc21 [quisinostat]
Method in brief: as §1

tipifarnib = compound: Cn1cncc1[C@@](N)(c1ccc(Cl)cc1)c1ccc2c(c1)c(-c1cccc(Cl)c1)cc(=O)n2C [tipifarnib]
Method in brief: as §1

[6] = compound: NC(=O)Nc1cc(-c2cccc(F)c2)sc1C(=O)N[C@H]1CCCNC1
Method in brief: as §1

[7] = compound: NC(=O)c1cnc(N[C@@H]2CCCC[C@@H]2N)nc1Nc1cccc(-n2nccn2)c1
Method in brief: as §1

[8] = compound: NC1(c2ccc(-c3nc4ccn5c(=O)[nH]nc5c4cc3-c3ccccc3)cc2)CCC1
Method in brief: as §1

Measured: log2 fold change

TYMS (UniProt P04818)
inactive: lapatinib -0.007 | pictilisib -0.017 | crizotinib 0.002 | [1] 0.003 | duvelisib 0.018 | gandotinib 0.058 | tozasertib 0.011 | doramapimod -0.019 | bafetinib -0.005 | [2] -0.017 | nilotinib 0.012 | [3] -0.032 | dasatinib -0.023 | [4] -0.015 | [5] 0.01 | quisinostat -0.001 | tipifarnib -0.02 | [6] 0.034 | [7] 0.015 | [8] -0.032

TLE3 isoform 5 (UniProt Q04726)
inactive: lapatinib 0.011 | pictilisib 0.127 | crizotinib 0.001 | [1] -0.409 | duvelisib 0.031 | gandotinib -0.062 | tozasertib -0.089 | doramapimod -0.061 | bafetinib 0.084 | [2] 0.084 | nilotinib 0.142 | [3] -0.174 | dasatinib -0.007 | [4] -0.06 | [5] 0.028 | quisinostat -0.102 | tipifarnib 0.05 | [6] -0.009 | [7] 0.024 | [8] 0.058

TOE1 (UniProt Q96GM8)
inactive: lapatinib 0.002 | pictilisib -0.057 | crizotinib 0.003 | [1] -0.023 | duvelisib 0.052 | gandotinib -0.016 | tozasertib 0.059 | doramapimod -0.04 | bafetinib 0.047 | [2] 0.059 | nilotinib -0.039 | [3] -0.012 | dasatinib 0.016 | [4] 0.04 | [5] 0.015 | quisinostat -0.036 | tipifarnib 0.006 | [6] 0.023 | [7] -0.013 | [8] -0.01

TRIM33 (UniProt H0Y612)
inactive: lapatinib -0.078 | pictilisib 0.044 | crizotinib 0.004 | [1] -0.093 | duvelisib 0.012 | gandotinib 0.019 | tozasertib 0.07 | doramapimod 0.001 | bafetinib -0.077 | [2] 0.039 | nilotinib -0.021 | [3] 0.153 | dasatinib 0.043 | [4] 0.138 | [5] -0.033 | quisinostat -0.238 | tipifarnib -0.052 | [6] 0.069 | [7] -0.036 | [8] -0.106

TBRG4 (UniProt Q969Z0)
UniProt Q969Z0, sequence (Q969Z0 whole entry, looked up): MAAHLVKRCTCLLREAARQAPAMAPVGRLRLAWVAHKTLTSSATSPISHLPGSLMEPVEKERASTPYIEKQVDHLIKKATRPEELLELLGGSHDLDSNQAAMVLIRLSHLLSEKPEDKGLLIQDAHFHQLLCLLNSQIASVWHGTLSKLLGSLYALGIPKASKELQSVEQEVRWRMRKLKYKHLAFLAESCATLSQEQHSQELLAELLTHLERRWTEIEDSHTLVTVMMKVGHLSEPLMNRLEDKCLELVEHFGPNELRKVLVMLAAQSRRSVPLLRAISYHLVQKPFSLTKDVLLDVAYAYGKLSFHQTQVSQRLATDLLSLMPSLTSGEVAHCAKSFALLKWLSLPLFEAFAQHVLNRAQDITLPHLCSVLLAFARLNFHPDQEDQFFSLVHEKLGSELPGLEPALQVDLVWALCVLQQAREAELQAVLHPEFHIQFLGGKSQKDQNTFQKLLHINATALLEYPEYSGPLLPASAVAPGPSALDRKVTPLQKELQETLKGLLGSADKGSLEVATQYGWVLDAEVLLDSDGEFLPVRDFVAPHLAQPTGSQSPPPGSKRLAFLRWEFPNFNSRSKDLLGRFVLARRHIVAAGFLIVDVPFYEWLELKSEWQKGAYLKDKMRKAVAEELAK
inactive: lapatinib -0.021 | pictilisib -0.039 | crizotinib -0.031 | [1] 0.08 | duvelisib 0.006 | tozasertib 0.038 | doramapimod -0.012 | bafetinib -0.029 | [2] -0.021 | nilotinib -0.016 | [3] -0.03 | dasatinib -0.035 | [4] 0.007 | [5] 0.059 | quisinostat 0.004 | tipifarnib -0.006 | [6] 0.038 | [7] 0.022 | [8] 0.019
active: gandotinib -0.269

TRIM23 (UniProt P36406)
inactive: lapatinib -0.063 | pictilisib -0.12 | crizotinib -0.003 | [1] -0.235 | duvelisib 0.134 | tozasertib 0.026 | doramapimod 0.01 | bafetinib -0.088 | [2] 0.297 | nilotinib 0.107 | [3] -0.004 | dasatinib -0.005 | [4] -0.046 | [5] 0.136 | quisinostat -0.044 | tipifarnib 0.023 | [6] 0.005 | [7] 0.072 | [8] 0.037
active: gandotinib 0.372

UBAP2L isoform 5 (UniProt Q14157)
UniProt Q14157, sequence (Q14157 whole entry, looked up): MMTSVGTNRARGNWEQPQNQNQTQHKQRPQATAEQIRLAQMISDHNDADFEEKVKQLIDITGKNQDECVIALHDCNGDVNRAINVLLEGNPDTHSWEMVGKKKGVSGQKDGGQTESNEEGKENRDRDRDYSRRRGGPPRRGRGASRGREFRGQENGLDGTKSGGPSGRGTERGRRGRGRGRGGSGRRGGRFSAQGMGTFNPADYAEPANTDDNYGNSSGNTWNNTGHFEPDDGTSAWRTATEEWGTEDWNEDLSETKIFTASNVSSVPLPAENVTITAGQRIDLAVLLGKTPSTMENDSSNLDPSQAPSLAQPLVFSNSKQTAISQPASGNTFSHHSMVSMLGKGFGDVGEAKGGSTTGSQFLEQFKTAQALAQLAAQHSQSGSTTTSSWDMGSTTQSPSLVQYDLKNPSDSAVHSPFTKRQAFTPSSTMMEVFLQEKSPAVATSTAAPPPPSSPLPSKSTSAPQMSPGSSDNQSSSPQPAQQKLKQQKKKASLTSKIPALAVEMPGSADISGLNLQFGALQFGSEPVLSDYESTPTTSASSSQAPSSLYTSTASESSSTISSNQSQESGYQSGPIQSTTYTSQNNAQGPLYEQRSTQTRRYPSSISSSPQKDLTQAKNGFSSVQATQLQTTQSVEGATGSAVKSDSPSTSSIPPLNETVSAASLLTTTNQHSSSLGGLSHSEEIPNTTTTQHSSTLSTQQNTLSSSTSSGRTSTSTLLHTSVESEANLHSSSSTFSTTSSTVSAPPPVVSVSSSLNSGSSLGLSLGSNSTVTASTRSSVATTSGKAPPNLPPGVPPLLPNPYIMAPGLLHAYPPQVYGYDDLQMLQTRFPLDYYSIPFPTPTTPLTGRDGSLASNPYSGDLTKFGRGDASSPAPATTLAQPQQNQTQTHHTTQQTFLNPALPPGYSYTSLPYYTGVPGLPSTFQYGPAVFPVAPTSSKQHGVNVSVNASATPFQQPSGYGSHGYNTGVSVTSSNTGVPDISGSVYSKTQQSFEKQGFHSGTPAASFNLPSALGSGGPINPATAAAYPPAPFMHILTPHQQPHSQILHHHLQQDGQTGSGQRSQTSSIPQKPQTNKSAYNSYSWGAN
inactive: lapatinib -0.022 | pictilisib -0.116 | crizotinib 0.099 | [1] -0.002 | duvelisib -0.047 | gandotinib 0.034 | tozasertib -0.049 | doramapimod -0.121 | bafetinib -0.015 | [2] -0.026 | nilotinib -0.141 | [3] 0.015 | dasatinib -0.035 | [4] 0.055 | [5] -0.058 | quisinostat 0.024 | tipifarnib -0.106 | [6] 0.048 | [7] 0.01 | [8] 0.02

TRIP12 isoform 2 (UniProt Q14669)
UniProt Q14669, sequence (Q14669 whole entry, looked up): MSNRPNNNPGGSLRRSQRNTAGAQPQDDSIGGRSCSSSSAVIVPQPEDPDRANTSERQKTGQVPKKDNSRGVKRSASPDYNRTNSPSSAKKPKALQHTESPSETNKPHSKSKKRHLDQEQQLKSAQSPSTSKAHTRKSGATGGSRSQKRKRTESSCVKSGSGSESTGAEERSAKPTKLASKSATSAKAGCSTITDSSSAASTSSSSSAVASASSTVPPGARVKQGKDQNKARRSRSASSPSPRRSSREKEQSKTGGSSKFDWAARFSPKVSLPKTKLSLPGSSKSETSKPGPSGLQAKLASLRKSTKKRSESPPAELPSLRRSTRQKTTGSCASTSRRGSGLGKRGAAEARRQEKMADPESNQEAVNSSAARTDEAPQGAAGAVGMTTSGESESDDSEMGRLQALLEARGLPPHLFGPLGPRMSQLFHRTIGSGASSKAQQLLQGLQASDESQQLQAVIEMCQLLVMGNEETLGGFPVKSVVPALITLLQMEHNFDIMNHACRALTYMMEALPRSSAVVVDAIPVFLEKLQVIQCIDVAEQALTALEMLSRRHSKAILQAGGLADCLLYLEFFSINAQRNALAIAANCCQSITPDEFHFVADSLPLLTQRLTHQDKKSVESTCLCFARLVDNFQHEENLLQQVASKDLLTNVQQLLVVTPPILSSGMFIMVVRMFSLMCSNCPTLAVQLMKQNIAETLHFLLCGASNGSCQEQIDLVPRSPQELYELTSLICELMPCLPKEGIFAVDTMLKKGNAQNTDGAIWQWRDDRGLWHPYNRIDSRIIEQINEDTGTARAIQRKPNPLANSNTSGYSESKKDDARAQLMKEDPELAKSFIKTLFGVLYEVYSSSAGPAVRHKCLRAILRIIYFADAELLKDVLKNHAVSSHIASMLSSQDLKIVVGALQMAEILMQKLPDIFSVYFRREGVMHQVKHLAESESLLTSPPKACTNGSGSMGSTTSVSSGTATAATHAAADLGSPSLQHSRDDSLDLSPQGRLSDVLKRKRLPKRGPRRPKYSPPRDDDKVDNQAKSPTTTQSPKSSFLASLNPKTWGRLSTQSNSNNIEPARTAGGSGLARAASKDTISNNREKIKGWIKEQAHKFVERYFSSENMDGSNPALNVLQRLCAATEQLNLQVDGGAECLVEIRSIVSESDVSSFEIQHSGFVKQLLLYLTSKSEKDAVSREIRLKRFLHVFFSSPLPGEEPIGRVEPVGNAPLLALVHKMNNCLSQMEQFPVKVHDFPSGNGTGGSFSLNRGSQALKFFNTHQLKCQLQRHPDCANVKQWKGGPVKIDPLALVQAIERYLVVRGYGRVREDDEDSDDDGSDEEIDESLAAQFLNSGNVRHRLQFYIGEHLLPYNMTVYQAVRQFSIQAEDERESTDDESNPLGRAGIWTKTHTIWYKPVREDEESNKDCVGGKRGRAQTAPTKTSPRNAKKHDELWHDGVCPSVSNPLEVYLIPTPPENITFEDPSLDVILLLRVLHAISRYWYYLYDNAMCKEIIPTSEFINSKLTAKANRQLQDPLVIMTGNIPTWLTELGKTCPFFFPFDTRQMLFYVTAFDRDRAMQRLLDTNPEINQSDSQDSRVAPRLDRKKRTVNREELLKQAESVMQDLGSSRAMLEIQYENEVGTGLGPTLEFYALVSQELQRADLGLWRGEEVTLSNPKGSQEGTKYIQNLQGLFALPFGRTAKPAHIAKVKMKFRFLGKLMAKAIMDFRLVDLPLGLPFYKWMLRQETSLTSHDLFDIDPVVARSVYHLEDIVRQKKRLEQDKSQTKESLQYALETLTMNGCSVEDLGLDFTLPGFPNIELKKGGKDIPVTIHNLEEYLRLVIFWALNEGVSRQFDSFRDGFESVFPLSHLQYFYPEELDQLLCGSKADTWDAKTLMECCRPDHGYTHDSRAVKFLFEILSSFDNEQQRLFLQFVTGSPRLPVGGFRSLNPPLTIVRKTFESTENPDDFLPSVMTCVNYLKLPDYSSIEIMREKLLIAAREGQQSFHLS
inactive: lapatinib -0.109 | pictilisib 0.016 | crizotinib -0.029 | [1] -0.012 | duvelisib 0.05 | gandotinib -0.042 | tozasertib 0.024 | doramapimod -0.006 | bafetinib -0.06 | [2] 0.06 | nilotinib -0.019 | [3] 0.011 | dasatinib 0.003 | [4] 0.001 | [5] 0.039 | quisinostat -0.065 | tipifarnib -0.017 | [6] 0.057 | [7] 0.016 | [8] 0.003

TPM3 (UniProt P06753)
UniProt P06753, sequence (P06753 whole entry, looked up): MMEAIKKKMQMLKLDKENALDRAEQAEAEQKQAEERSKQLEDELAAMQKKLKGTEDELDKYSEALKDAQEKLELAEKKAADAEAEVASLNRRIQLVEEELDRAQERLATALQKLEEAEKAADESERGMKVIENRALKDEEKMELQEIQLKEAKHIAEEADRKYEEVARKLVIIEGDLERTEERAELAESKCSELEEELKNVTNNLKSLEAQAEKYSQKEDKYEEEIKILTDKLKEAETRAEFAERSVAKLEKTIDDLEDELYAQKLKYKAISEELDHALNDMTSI
inactive: lapatinib 0.014 | pictilisib 0.005 | crizotinib 0.022 | [1] 0.123 | duvelisib 0.009 | gandotinib -0.039 | tozasertib -0.003 | doramapimod -0.022 | bafetinib 0.052 | [2] -0.088 | nilotinib 0.014 | [3] -0.033 | dasatinib 0.023 | [4] 0.028 | [5] -0.012 | quisinostat 0.046 | tipifarnib 0.033 | [6] -0.042 | [7] -0.02 | [8] 0.034

UFM1 (UniProt P61960)
UniProt P61960, sequence (P61960 whole entry, looked up): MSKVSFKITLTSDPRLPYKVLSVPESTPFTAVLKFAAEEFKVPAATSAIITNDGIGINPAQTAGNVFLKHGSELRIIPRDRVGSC
inactive: lapatinib 0.134 | pictilisib 0.033 | crizotinib 0.191 | duvelisib 0.077 | gandotinib -0.36 | tozasertib -0.002 | doramapimod 0.022 | bafetinib 0.102 | [2] -0.319 | nilotinib 0.042 | [3] 0 | dasatinib -0.037 | [4] 0.107 | [5] -0.032 | quisinostat 0.321 | tipifarnib 0.088 | [6] -0.116 | [7] -0.063 | [8] 0.043
active: [1] 0.566

TRAF2 isoform 2 (UniProt Q12933)
UniProt Q12933, sequence (Q12933 whole entry, looked up): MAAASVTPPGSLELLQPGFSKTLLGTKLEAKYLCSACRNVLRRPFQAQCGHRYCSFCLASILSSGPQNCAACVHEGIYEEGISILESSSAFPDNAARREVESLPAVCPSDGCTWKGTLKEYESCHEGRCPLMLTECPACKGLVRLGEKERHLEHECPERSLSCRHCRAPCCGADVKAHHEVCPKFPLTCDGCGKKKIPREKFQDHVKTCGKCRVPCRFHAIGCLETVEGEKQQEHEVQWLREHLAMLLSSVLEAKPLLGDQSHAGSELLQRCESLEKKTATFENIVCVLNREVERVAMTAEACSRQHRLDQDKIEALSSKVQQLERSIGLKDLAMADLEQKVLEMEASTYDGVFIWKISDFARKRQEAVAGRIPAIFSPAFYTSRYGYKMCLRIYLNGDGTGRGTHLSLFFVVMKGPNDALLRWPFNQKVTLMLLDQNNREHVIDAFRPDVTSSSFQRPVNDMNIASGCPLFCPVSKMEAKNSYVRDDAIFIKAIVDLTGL
inactive: lapatinib -0.032 | pictilisib 0.004 | crizotinib -0.032 | [1] -0.047 | duvelisib 0.006 | gandotinib -0.045 | tozasertib 0.007 | doramapimod 0.005 | bafetinib -0.011 | [2] 0.053 | nilotinib -0.02 | [3] 0.008 | dasatinib -0.024 | [4] 0.042 | [5] 0.01 | quisinostat -0.024 | tipifarnib 0.005 | [6] -0.016 | [7] 0.001 | [8] -0.016

TOPBP1 (UniProt Q92547)
inactive: lapatinib 0.095 | pictilisib -0.037 | crizotinib 0.023 | [1] 0.206 | duvelisib -0.03 | gandotinib -0.048 | tozasertib -0.066 | doramapimod 0.056 | bafetinib -0.076 | [2] -0.017 | nilotinib 0.013 | [3] -0.056 | dasatinib 0.003 | [4] 0.006 | [5] 0.02 | quisinostat -0.018 | tipifarnib 0.049 | [6] -0.002 | [7] 0.039 | [8] -0.007

TUBB4B (UniProt P68371)
UniProt P68371, sequence (P68371 whole entry, looked up): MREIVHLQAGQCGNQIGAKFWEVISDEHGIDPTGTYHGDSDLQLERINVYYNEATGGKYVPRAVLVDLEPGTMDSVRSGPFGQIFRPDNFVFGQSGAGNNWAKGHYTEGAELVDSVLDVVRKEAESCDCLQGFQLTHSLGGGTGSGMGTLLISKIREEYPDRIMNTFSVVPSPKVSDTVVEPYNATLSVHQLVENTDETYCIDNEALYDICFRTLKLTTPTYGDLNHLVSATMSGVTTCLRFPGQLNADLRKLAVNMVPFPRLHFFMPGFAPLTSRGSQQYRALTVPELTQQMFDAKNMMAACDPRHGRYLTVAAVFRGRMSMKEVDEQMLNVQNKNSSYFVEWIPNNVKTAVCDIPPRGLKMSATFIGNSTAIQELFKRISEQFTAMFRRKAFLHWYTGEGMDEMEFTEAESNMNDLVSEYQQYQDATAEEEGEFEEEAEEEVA
inactive: lapatinib 0.027 | pictilisib 0.017 | crizotinib -0.027 | [1] 0.053 | duvelisib -0.029 | gandotinib 0.004 | tozasertib 0.011 | doramapimod -0.024 | bafetinib 0.027 | [2] -0.043 | nilotinib 0.049 | [3] -0.05 | dasatinib -0.025 | [4] -0.034 | [5] -0.005 | quisinostat 0.033 | tipifarnib -0.001 | [6] 0.006 | [7] -0.019 | [8] 0.009

TBC1D2B (UniProt Q9UPU7)
inactive: lapatinib 0.076 | pictilisib 0.006 | crizotinib 0.041 | [1] 0.007 | duvelisib 0.027 | gandotinib -0.096 | tozasertib -0.005 | doramapimod 0.007 | bafetinib -0.057 | [2] 0.052 | nilotinib -0.019 | [3] 0.038 | dasatinib -0.008 | [4] -0.07 | [5] 0.055 | quisinostat 0.007 | tipifarnib -0.087 | [6] 0.007 | [7] -0.021 | [8] 0.006

TDRKH (UniProt Q9Y2W6)
inactive: lapatinib -0.069 | pictilisib -0.036 | crizotinib -0.083 | [1] -0.061 | duvelisib -0.028 | gandotinib 0.062 | tozasertib 0.081 | doramapimod -0.043 | bafetinib 0.02 | [2] 0.074 | nilotinib -0.01 | [3] -0.077 | dasatinib -0.059 | [4] 0.018 | [5] 0.028 | quisinostat -0.087 | tipifarnib -0.048 | [6] 0.041 | [7] 0.003 | [8] 0.067

TRIM11 (UniProt Q96F44)
inactive: lapatinib 0.013 | pictilisib -0.006 | crizotinib -0.029 | [1] -0.006 | duvelisib -0.016 | gandotinib -0.03 | tozasertib -0.006 | doramapimod 0.015 | bafetinib 0.029 | [2] -0.003 | nilotinib -0.019 | [3] 0.053 | dasatinib -0.021 | [4] 0.055 | [5] 0.023 | quisinostat -0.104 | tipifarnib -0.015 | [6] -0.019 | [7] -0.004 | [8] -0.023
